In the supplement of paper PMC3334620:
In all, about 33,000 sequences were measured (“E-score (-0.5 to 0.5)”: median about -0.035, highest 2% from about 0.35 on). The entries come from a sample that favours the highest values as a whole.

Each sequence was assayed against T1, Pdr3 (UniProt P33200) (assay: PBM E-score (8-mer binding enrichment) (E-score (-0.5 to 0.5)); higher = stronger / more preferred TF binding). Details: protein concentration: 200 nM; construct: GST-full length.
T1 sequence: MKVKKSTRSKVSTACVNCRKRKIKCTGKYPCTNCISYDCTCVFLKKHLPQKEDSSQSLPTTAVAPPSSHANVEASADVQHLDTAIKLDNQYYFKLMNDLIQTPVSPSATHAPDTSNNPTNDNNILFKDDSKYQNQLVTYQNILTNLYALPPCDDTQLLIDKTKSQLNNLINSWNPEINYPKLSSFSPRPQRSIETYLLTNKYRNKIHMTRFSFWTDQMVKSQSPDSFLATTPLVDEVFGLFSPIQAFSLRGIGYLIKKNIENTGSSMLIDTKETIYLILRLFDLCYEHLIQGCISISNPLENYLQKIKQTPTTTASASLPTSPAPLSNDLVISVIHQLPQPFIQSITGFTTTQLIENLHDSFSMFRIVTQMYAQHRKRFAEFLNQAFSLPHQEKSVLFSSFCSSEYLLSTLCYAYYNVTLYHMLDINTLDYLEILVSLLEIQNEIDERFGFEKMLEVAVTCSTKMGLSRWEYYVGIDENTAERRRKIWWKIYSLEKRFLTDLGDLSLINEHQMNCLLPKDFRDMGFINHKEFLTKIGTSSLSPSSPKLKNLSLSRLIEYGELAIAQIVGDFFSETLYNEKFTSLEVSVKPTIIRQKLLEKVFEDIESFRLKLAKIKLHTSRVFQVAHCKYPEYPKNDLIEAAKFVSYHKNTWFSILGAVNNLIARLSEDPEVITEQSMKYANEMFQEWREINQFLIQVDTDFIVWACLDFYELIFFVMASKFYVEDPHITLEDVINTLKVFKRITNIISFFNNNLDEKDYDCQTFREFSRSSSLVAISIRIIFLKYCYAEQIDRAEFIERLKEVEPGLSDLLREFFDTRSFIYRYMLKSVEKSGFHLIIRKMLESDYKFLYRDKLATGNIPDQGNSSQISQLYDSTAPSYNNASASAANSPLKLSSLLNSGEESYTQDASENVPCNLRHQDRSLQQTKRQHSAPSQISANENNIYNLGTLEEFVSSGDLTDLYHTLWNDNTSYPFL
Experimental: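 Universal 'all 10-mer' protein binding microarrays (Agilent AMADID 015681) probed with GST-tagged S. cerevisiae TFs (full-length or DBD) made by in vitro transcription/translation (PURExpress), about 100-200 nM. Bound TF was detected with fluorescent anti-GST. Each ungapped 8-mer (which stands for itself and its reverse complement) is scored by the PBM enrichment score (E-score), a modified Wilcoxon-Mann-Whitney statistic from -0.5 to +0.5, computed with the Universal PBM Analysis Suite. Scale: above 0.35 generally sequence-specific binding.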

| Sequence | PBM E-score |
| --- | --- |
| GTACCGTA | 0.029 |
| ACATGCGT | -0.265 |
| CAATAAGA | -0.172 |
| CAATTCCC | 0.133 |
| ACCGCCCC | 0.148 |
| ACTTGCTG | -0.278 |
| CTAGGTGC | -0.121 |
| AGAAGCAC | -0.185 |
| ATCTTAGC | -0.2 |
| AGATCGGA | 0.394 |
| CGGCCGGC | 0.371 |
| GATCTTAC | -0.113 |
| CGGCGCGC | 0.245 |
| ACAGAAGT | -0.285 |
| CCTCCGAA | 0.152 |
| ACTCCCGA | 0.0347 |
| GTCCGTAA | 0.191 |
| GGCGAGCA | 0.0206 |
| AATGGTAG | -0.0896 |
| CGGGATGC | 0.311 |
| CGGAAAAA | 0.403 |
| TCCCCCGA | 0.0813 |
| ACGCAAGT | -0.255 |
| GAAGGAAA | -0.00233 |
| GCAAGCCC | -0.0061 |
| CGGAATGA | 0.435 |

| Sequence | PBM E-score |
| --- | --- |
| AGGCGGAG | 0.174 |
| ACTGGGCT | 0.0297 |
| CGCTGGAC | -0.075 |
| AGGGTCAA | -0.0253 |
| ATCTTCCG | 0.376 |
| ACCGGACA | 0.206 |
| GCCGGCTA | 0.248 |
| ACGAATGC | -0.158 |
| CCGGAGAG | 0.363 |
| AGGGAATC | 0.00236 |
| TCGCTAGA | -0.125 |
| TACGACTA | -0.179 |
| GCGCACGA | 0.0416 |
| CGCACCAG | 0.133 |
| CTAACGGA | 0.389 |
| CCGGGAAG | 0.359 |
| TATGGCGA | -0.0751 |
| CGTTCGGA | 0.414 |
| CAATCCCG | 0.392 |
| CTGGCCAA | 0.0275 |
| CATGTGCG | 0.0377 |
| CGTCCGAA | 0.208 |
| ACCAAGGT | -0.0204 |
| ACCGGTTG | 0.208 |
| ACGGATCG | 0.236 |
| GACAAGGA | -0.0759 |

| Sequence | PBM E-score |
| --- | --- |
| ATGACGGA | 0.362 |
| AGCGAACG | -0.134 |
| CCGGAGTA | 0.367 |
| AGAAGCCG | 0.213 |
| GATACGAA | 0.033 |
| ATCGGTTC | 0.192 |
| GTTTCCGA | 0.429 |
| GTCCCTGA | -0.23 |
| GTGGAACA | 0.0611 |
| TCGCGAAA | 0.131 |
| CGGGGACC | 0.291 |
| CACGGAAA | 0.449 |
| ACCGGGCC | 0.25 |
| CGGCGCCG | 0.463 |
| TGGAATAA | -0.00691 |
| AGCGTGGG | -0.253 |
| AGAGGCAC | -0.154 |
| ACTCCGAG | 0.28 |
| CACTTTAG | -0.149 |
| AGAGGAAC | -0.066 |
| AGATCCAG | 0.112 |
| AAGACAAA | -0.103 |
| GCTACTAC | 0.146 |
| CTAACAGA | -0.028 |
| CTCAGAAC | -0.135 |
| CGGAACCA | 0.483 |

| Sequence | PBM E-score |
| --- | --- |
| CGGCTTGC | 0.197 |
| AATCATGT | -0.0895 |
| CGCCGGGC | 0.308 |
| AATTCCGC | 0.397 |
| ATTTCCGC | 0.413 |
| GCGCCGGA | 0.384 |
| GATTTCCC | 0.143 |
| TGAACGAA | -0.195 |
| GAGCGAAA | 0.146 |
| ACGGACCA | 0.359 |
| CGGGTCAA | 0.387 |
| CCGGCCGC | 0.317 |
| ATTTTCCA | 0.122 |
| CATTCCTA | -0.14 |
| GTACGGAA | 0.402 |
| AAATCCAT | 0.17 |
| GCTCGTAC | -0.126 |
| ACTATGTA | -0.181 |
| ATGCTACA | -0.24 |
| AAAGACTA | -0.113 |
| ACAGAGCT | -0.292 |
| CGGGAAAC | 0.309 |
| AGAACTCC | 0.0347 |
| TCGGCCAA | 0.12 |
| CCGGCCTA | 0.184 |
| GTCCCGCA | 0.229 |

| Sequence | PBM E-score |
| --- | --- |
| GAAAAGGA | 0.0166 |
| AGGAGCCG | 0.0342 |
| GACCCGCA | 0.0817 |
| CTTCCGCC | 0.336 |
| AAACCAGT | -0.227 |
| GAGGAACA | 0.147 |
| ATGATCTA | 0.0443 |
| CTTTCCGA | 0.413 |
| GAGTACTC | 0.0872 |
| CCCGAATA | 0.14 |
| CTACTGTA | -0.136 |
| ATGGTGAC | -0.245 |
| AGCCGCGG | 0.485 |
| CATTTCCG | 0.411 |
| ACACCTCT | -0.0108 |
| ATTCCCGA | 0.212 |
| AGCTTCCA | 0.0336 |
| ATCTCCGG | 0.4 |
| CTAGTCTC | -0.269 |
| AGCGGAGC | 0.216 |
| CCTCGGCG | 0.376 |
| TCCACGCA | -0.174 |
| CCACGTGA | -0.0844 |
| AGGGAAGC | -0.0866 |
| ATCTAGAG | -0.177 |
| AGTCATGG | -0.234 |

| Sequence | PBM E-score |
| --- | --- |
| ACCGTTGG | 0.0171 |
| AGCCCCGG | 0.303 |
| CGGGGTGA | 0.214 |
| AGGAGGCA | -0.127 |
| GCGGGAAA | 0.332 |
| CGACCGGA | 0.358 |
| CACGGAGG | 0.26 |
| AACCAGAG | -0.12 |
| AAAGTCAT | -0.0971 |
| AGCGGCGC | 0.137 |
| CCCACGGC | 0.0935 |
| CATTCCGA | 0.421 |
| CGCGCGCA | 0.347 |
| CCACGGAC | 0.34 |
| ACTCCGAA | 0.238 |
| CTTGGGCC | -0.0633 |
| GCCTCTTA | -0.109 |
| TCACGGAA | 0.464 |
| ACCCCGTG | 0.181 |
| CTGCCGCC | -0.0369 |
| CGGAACAC | 0.483 |
| ACCGCGCC | 0.128 |
| CGCCGACC | 0.135 |
| GAACTAGC | -0.00564 |
| CCGCTCCG | 0.378 |
| GTAGTGAC | 0.0971 |

| Sequence | PBM E-score |
| --- | --- |
| CGGGATGA | 0.369 |
| ACGCCGAC | 0.163 |
| AGGATAAC | -0.212 |
| AAACGGAG | 0.184 |
| AGAAGGGA | -0.323 |
| ATGCTCTC | -0.108 |
| ATCACCCG | 0.358 |
| CAGTTCCC | 0.342 |
| ATTACGGG | -0.0819 |
| ACCATAGG | -0.229 |
| ATCAAAGC | 0.0706 |
| GAACCCCA | 0.211 |
| CGGAGCCG | 0.369 |
| CCGGGGGC | 0.235 |
| AAGTGCTC | -0.107 |
| GCGCGCGC | 0.388 |
| ATCTGGCA | -0.111 |
| GCCGGAGA | 0.244 |
| AGGTTTTG | -0.197 |
| ACTGAGAA | -0.121 |
